Tests used:
Test in all cases: growth AUC relative to DMSO control (median of replicates) (fraction); higher = more growth (less inhibition), active = hit call of the paper
Settings in all cases: 20 µM; 24 h;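 active = AUC reduced over 20% with Padj below 0.05 in at least 2 of 3 replicates; inactive = otherwise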
Akkermansia muciniphila = tested on: Akkermansia muciniphila
In short: (§1)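 Gut bacteria were grown singly in mGAM at 37 °C without oxygen, from OD600 0.05, alongside 20 µM compound in 1% DMSO, and OD600 was read each hour for 24 h. Area under the growth curve was normalised to the median of solvent-only wells per plate, or to row and column medians on the industrial chemical plate. The minimum OD was set to 0 beforehand, and the reported value is the median of three biological replicates grown on separate days.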

Bacteroides caccae = tested on: Bacteroides caccae
In short: as §1

Bacteroides clarus = tested on: Bacteroides clarus
In short: as §1

Bacteroides dorei = tested on: Bacteroides dorei
In short: as §1

Bacteroides stercoris = tested on: Bacteroides stercoris
In short: as §1

[1] = tested on: Bacteroides thetaiotaomicron
In short: as §1

Bacteroides uniformis = tested on: Bacteroides uniformis
In short: as §1

[2] = tested on: Bifidobacterium longum subsp. longum
In short: as §1

Clostridium difficile = tested on: Clostridium difficile
In short: as §1

Collinsella aerofaciens = tested on: Collinsella aerofaciens
In short: as §1

Coprococcus comes = tested on: Coprococcus comes
In short: as §1

Escherichia coli ED1a = tested on: Escherichia coli ED1a
In short: as §1

Escherichia coli IAI1 = tested on: Escherichia coli IAI1
In short: as §1

Eubacterium rectale = tested on: Eubacterium rectale
In short: as §1

[3] = tested on: Fusobacterium nucleatum subsp. animalis
In short: as §1

Lactobacillus gasseri = tested on: Lactobacillus gasseri
In short: as §1

Lactobacillus paracasei = tested on: Lactobacillus paracasei
In short: as §1

Odoribacter splanchnicus = tested on: Odoribacter splanchnicus
In short: as §1

[4] = tested on: Parabacteroides distasonis
In short: as §1

Parabacteroides merdae = tested on: Parabacteroides merdae
In short: as §1

Measured: growth AUC

CCOC(=O)COc1cc(-c2nn(C)c(OC(F)F)c2Cl)c(F)cc1Cl
inactive: Akkermansia muciniphila 0.977 | Bacteroides caccae 0.974 | Bacteroides clarus 0.986 | Bacteroides dorei 0.99 | Bacteroides stercoris 0.965 | [1] 1.01 | Bacteroides uniformis 1.04 | [2] 1.03 | Clostridium difficile 1.02 | Collinsella aerofaciens 1.04 | Coprococcus comes 0.979 | Escherichia coli ED1a 0.995 | Escherichia coli IAI1 0.971 | Eubacterium rectale 1.13 | [3] 1.12 | Lactobacillus gasseri 0.996 | Lactobacillus paracasei 1.01 | Odoribacter splanchnicus 1 | [4] 1.02 | Parabacteroides merdae 1

COCC(=O)N(c1c(C)cccc1C)C(C)C(=O)OC (stereo not given)
inactive: Akkermansia muciniphila 1.11 | Bacteroides caccae 1.03 | Bacteroides clarus 1.02 | Bacteroides dorei 1.03 | Bacteroides stercoris 1.08 | [1] 1.02 | Bacteroides uniformis 1.02 | [2] 1.1 | Clostridium difficile 1.04 | Collinsella aerofaciens 1.02 | Coprococcus comes 1.02 | Escherichia coli ED1a 0.989 | Escherichia coli IAI1 1.01 | Eubacterium rectale 1.04 | [3] 1.09 | Lactobacillus gasseri 1.09 | Lactobacillus paracasei 0.987 | Odoribacter splanchnicus 1.04 | [4] 1.05 | Parabacteroides merdae 1.05

C[C@@H](Oc1ccc(Oc2ccc(C(F)(F)F)cn2)cc1)C(=O)O
inactive: Akkermansia muciniphila 1.08 | Bacteroides caccae 1.04 | Bacteroides clarus 1.02 | Bacteroides dorei 1.02 | Bacteroides stercoris 1.05 | [1] 1.02 | Bacteroides uniformis 0.995 | [2] 0.985 | Clostridium difficile 1.02 | Collinsella aerofaciens 0.957 | Coprococcus comes 1.03 | Escherichia coli ED1a 1 | Escherichia coli IAI1 1 | Eubacterium rectale 1.06 | [3] 1.06 | Lactobacillus gasseri 0.867 | Lactobacillus paracasei 1.02 | Odoribacter splanchnicus 1.03 | [4] 1.01 | Parabacteroides merdae 1.07

C=CC(N)=O
inactive: Akkermansia muciniphila 1.01 | Bacteroides caccae 0.985 | Bacteroides clarus 1 | Bacteroides dorei 0.963 | Bacteroides stercoris 0.983 | [1] 0.99 | Bacteroides uniformis 1.01 | [2] 0.875 | Clostridium difficile 1.01 | Collinsella aerofaciens 1.01 | Coprococcus comes 1.01 | Escherichia coli ED1a 0.972 | Escherichia coli IAI1 1 | Eubacterium rectale 0.997 | [3] 1.02 | Lactobacillus gasseri 1.01 | Lactobacillus paracasei 1.01 | Odoribacter splanchnicus 1.01 | [4] 0.976 | Parabacteroides merdae 0.993

C[N+]1(C)CCCCC1.[Cl-]
inactive: Akkermansia muciniphila 0.993 | Bacteroides caccae 1.02 | Bacteroides clarus 1.03 | Bacteroides dorei 1.02 | Bacteroides stercoris 1.02 | [1] 1.03 | Bacteroides uniformis 1.05 | [2] 1.01 | Clostridium difficile 1.01 | Collinsella aerofaciens 1.02 | Coprococcus comes 1.07 | Escherichia coli ED1a 1.03 | Escherichia coli IAI1 0.992 | Eubacterium rectale 1.2 | [3] 1.09 | Lactobacillus gasseri 0.976 | Lactobacillus paracasei 1.02 | Odoribacter splanchnicus 0.941 | [4] 1 | Parabacteroides merdae 1.04

Cc1ccc(NC(=O)c2snnc2C)cc1Cl
inactive: Akkermansia muciniphila 0.741 | Bacteroides caccae 0.968 | Bacteroides clarus 0.914 | Bacteroides dorei 1.03 | Bacteroides stercoris 0.879 | [1] 0.905 | Bacteroides uniformis 1.02 | [2] 0.898 | Clostridium difficile 1 | Collinsella aerofaciens 1.05 | Coprococcus comes 0.965 | Escherichia coli ED1a 0.968 | Escherichia coli IAI1 0.937 | Eubacterium rectale 1 | [3] 0.938 | Lactobacillus gasseri 1.08 | Lactobacillus paracasei 0.866 | Odoribacter splanchnicus 0.975 | [4] 0.986 | Parabacteroides merdae 0.973

Clc1nc(Cl)nc(Nc2ccccc2Cl)n1
inactive: Akkermansia muciniphila 1.04 | Bacteroides caccae 1.02 | Bacteroides clarus 0.962 | Bacteroides dorei 1.02 | Bacteroides stercoris 1.07 | [1] 0.995 | Bacteroides uniformis 0.997 | [2] 1.01 | Clostridium difficile 1.03 | Collinsella aerofaciens 1.01 | Coprococcus comes 1.03 | Escherichia coli ED1a 1.01 | Escherichia coli IAI1 0.998 | Eubacterium rectale 0.859 | [3] 1.02 | Lactobacillus gasseri 0.991 | Lactobacillus paracasei 1.01 | Odoribacter splanchnicus 1.08 | [4] 1.04 | Parabacteroides merdae 0.969

N#Cc1c[nH]cc1-c1cccc(Cl)c1Cl
inactive: Akkermansia muciniphila 0.905 | Bacteroides caccae 0.819 | Bacteroides clarus 0.9 | Bacteroides dorei 0.871 | Bacteroides stercoris 0.884 | [1] 0.835 | Bacteroides uniformis 0.816 | [2] 1.09 | Clostridium difficile 0.901 | Collinsella aerofaciens 0.935 | Coprococcus comes 0.948 | Escherichia coli ED1a 1.01 | Escherichia coli IAI1 0.981 | Eubacterium rectale 1.06 | [3] 0.797 | Lactobacillus gasseri 1.06 | Lactobacillus paracasei 1.07 | Odoribacter splanchnicus 0.732 | [4] 0.804 | Parabacteroides merdae 0.941

ClC1=C(Cl)C2(Cl)C3C(Cl)C=CC3C1(Cl)C2(Cl)Cl (stereo not given)
inactive: Akkermansia muciniphila 1.1 | Bacteroides caccae 1.01 | Bacteroides clarus 1.01 | Bacteroides dorei 0.958 | Bacteroides stercoris 1.08 | [1] 0.99 | Bacteroides uniformis 0.983 | [2] 0.932 | Clostridium difficile 0.963 | Collinsella aerofaciens 0.951 | Coprococcus comes 0.989 | Escherichia coli ED1a 1.02 | Escherichia coli IAI1 1 | Eubacterium rectale 1.09 | [3] 1.12 | Lactobacillus gasseri 0.856 | Lactobacillus paracasei 0.967 | Odoribacter splanchnicus 0.964 | [4] 0.842 | Parabacteroides merdae 1.02
